From PubChem BioAssay AID1063 (University of Pittsburgh Molecular Library Screening Center, 2008)
The whole screen tested about 200,000 compounds, of which about 18,000 (9%) were called active. No stated cut-off is given here; in the data, active means inhibition above about 50%; inactive means the rest. What follows is part of a selection rich in actives, with near analogues and random picks from the rest.

experiment: antileishmanial activity against promastigotes – primary screen (AID 1063); conditions: Leishmania major promastigotes, resazurin fluorescence viability; at 10 µM; hits give high values;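 further: promastigotes grown with compound for 44 hours at 28 °C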

| SMILES | inhibition |
| --- | --- |
| Cc1cccc(C)c1NC(=O)CNC(=O)Cc1ccc(Br)cc1 | -3.9% (inactive) |
| CCn1ccnc1CN(C)Cc1nc(-c2ccc3c(c2)OCO3)no1 | 1.95% (inactive) |
| CCCCCCC(=O)Nc1nc(C)c(-c2csc(Nc3cc(Cl)ccc3OC)n2)s1 | 56.5% (active) |
| COc1cccc(C(=O)N2CCCC(CCC(=O)NCc3ccc(F)c(F)c3)C2)c1 (centres undefined) | 6.37% (inactive) |
| COc1ccc(-c2onc(C)c2-c2ccc3c(c2)OCCO3)c(O)c1 | 72.5% (active) |
| Cc1ccc(/C=N\n2c(-c3ccccc3)n[nH]c2=S)s1 | 0.81% (inactive) |
| Cc1ccc(C2CC(c3cccc(NS(C)(=O)=O)c3)=NN2S(C)(=O)=O)cc1 (centres undefined) | 10.8% (inactive) |
| CN1CCN(c2ccc(NC(=O)COc3ccc(Cl)cc3Cl)cc2)CC1 | 98.7% (active) |
| COC(=O)c1ccc(NC(=O)CSc2nnc(CNc3ccc(OC)cc3)n2C)cc1 | 9.68% (inactive) |
| O=C(O)c1cnn2c(C(F)(F)F)cc(-c3ccccc3)nc12 | -4.02% (inactive) |
| CCN1CCc2nc(NC(=O)c3cc(F)c(F)cc3Cl)sc2C1 | -0.49% (inactive) |
| C=CCOC(=O)C1=C(C)N=C2SCCC(=O)N2C1/C=C/c1ccccc1OC (centres undefined) | 7.43% (inactive) |
| CCOc1cc(/C=C2/C(=N)N3OC(C)=CC3=NC2=O)ccc1OC | 2.63% (inactive) |
| Cc1cccc(Nc2nc3c(S(=O)(=O)c4ccccc4)nnn3c3ccccc23)c1C | 57.1% (active) |
| Cc1cccc(NC(=S)N2CCC(O)CC2)c1C | -2.49% (inactive) |
| Cc1ccc(C(=O)COc2cccc(NC(=O)c3ccco3)c2)cc1 | 64.6% (active) |
| CC(C)(C)[C@H]1C=C(C(=O)NCc2ccccc2)O[C@@H](OCc2ccc(CO)cc2)C1 | 20.8% (inactive) |
| COc1ccc(OC)c(Cc2nnc(CCC(=O)NC3CCCC3)o2)c1 | -0.8% (inactive) |
| Cc1cccc(NC(=O)Nc2ccc3c(c2)OCO3)n1 | -1.54% (inactive) |
| Cc1c(NC(=S)NC(=O)CCc2ccccc2)c(=O)n(-c2ccccc2)n1C | -2.93% (inactive) |
| Cc1ccc(CN(C)CC(=O)Nc2cccc([N+](=O)[O-])c2)o1 | 8.58% (inactive) |
| COC(=O)c1ccc(/C=N/N2C(C)CCCC2C)cc1 (centres undefined) | 1.84% (inactive) |
| CCC(C)N(C)C1CCN(C(=S)Nc2ccc(OC)cc2)CC1 (centres undefined) | 34.2% (inactive) |
| CC(C)(C)C(=O)NCCCNc1ccc([N+](=O)[O-])cc1 | -6.51% (inactive) |

| SMILES | inhibition |
| --- | --- |
| COc1cccc(/C=N/NC(=O)c2cccc([N+](=O)[O-])c2)c1OS(=O)(=O)c1ccc(C)cc1 | 55.1% (active) |
| CCOc1ccc2nc(C(=O)N3CCCC(C)C3)sc2c1 (centres undefined) | 41.6% (inactive) |
| O=c1[nH]c(CCl)nc2cc(-c3ccc(Cl)cc3)sc12 | 96.9% (active) |
| COC(=O)C1=C(Nc2ccc(OC)cc2)C=C(C)C(C(=O)OC)C1c1ccc(C)cc1 (centres undefined) | 24.6% (inactive) |
| COc1ccc(C2CC(c3cccs3)=NN2c2ccc(F)cc2)cc1OC (centres undefined) | 15.6% (inactive) |
| CC(=O)Nc1ccc(S(=O)(=O)Nc2nc(-c3ccc(C(C)(C)C)cc3)cs2)cc1 | 6.97% (inactive) |
| COc1ccc(NC(=O)N2CCCC(c3nc(-c4ccc(F)cc4)no3)C2)cc1 (centres undefined) | -5.76% (inactive) |
| O=C(NC(=S)Nc1ccc(S(=O)(=O)Nc2ncccn2)cc1)c1cccc(Br)c1 | -8.62% (inactive) |
| COC(=O)c1cc(Cl)c(NC(=O)c2ccco2)cc1OC | 8.8% (inactive) |
| CN1CCN(c2ccc(NC(=O)c3ccc4c(c3)OCCO4)cc2Cl)CC1 | 5.5% (inactive) |
| Cc1nc2ccc(NC(=S)N3CCC(C)CC3)cc2nc1C | -1.44% (inactive) |
| CCn1c(SCc2cc(=O)n3ccsc3n2)nc2ccccc21 | -1.53% (inactive) |
| Cc1oc2c(c1C(=O)N1CCOCC1)C(=O)c1ccccc1C2=O | 99.7% (active) |
| C/C(CC(=O)Nc1cccc(C(F)(F)F)c1)=N\NC(=O)C(=O)NCC(C)C | -8.72% (inactive) |
| CCOC(=O)C1=C(CNC2CCCCC2)NC(=O)NC1c1cc(C)ccc1C (centres undefined) | 47.4% (inactive) |
| N=c1c2c3c(sc2ncn1N)CCCCC3 | -0.23% (inactive) |
| O=C(c1ccc(Cl)cc1)c1ccc(OCC(O)CN2CCCCC2)cc1 (centres undefined) | 99.2% (active) |
| NS(=O)(=O)c1ccc(NC(=S)NC(=O)c2cccc(Br)c2)cc1 | 1.9% (inactive) |
| O=C(CN(c1cccc(Cl)c1)S(=O)(=O)c1ccccc1)NN=C1CCCC1 | 12.4% (inactive) |
| O=C(Nc1ccccc1)/C(=C/c1ccc([N+](=O)[O-])cc1)NC(=O)c1ccccc1 | -0.93% (inactive) |
| CN(C)CCCNC(=S)NCc1ccc(Cl)cc1 | -5.52% (inactive) |
| CCOC(=O)CN/C=C(\C#N)c1ccc(F)cc1 | -7.97% (inactive) |
| CCOc1ccc2nc(/N=C/c3nc(-c4ccccc4)oc3O)sc2c1 | 54.2% (active) |
| CC1(C)CC(CCC(=O)Nc2ccccc2Cl)C(=O)O1 (centres undefined) | -7.36% (inactive) |

| SMILES | inhibition |
| --- | --- |
| O=C(N/N=C/c1ccc2c(c1)OCO2)C(=O)N1CCCC1 | -3.67% (inactive) |
| Cc1ccccc1Nc1nc(N)nc(CN2CCN(c3ccccn3)CC2)n1 | 0.34% (inactive) |
| Cc1ccccc1-c1nnc(SCC(=O)NCc2ccc3c(c2)OCO3)n1C | -5.07% (inactive) |
| COc1ccc(/C=C2\SC(=S)N(CC(=O)NNC(=O)c3ccncc3)C2=O)cc1 | -5.15% (inactive) |
| CSCC(NS(=O)(=O)c1ccc(C)cc1)C(=O)O (centres undefined) | -7.96% (inactive) |
| CCn1c2ccccc2c2cc(NC(=O)COC(=O)c3ccccc3Br)ccc21 | -2.86% (inactive) |
| OC1CCCN(c2ncnc3c2nnn3Cc2c(F)cccc2Cl)C1 (centres undefined) | -5.48% (inactive) |
| COCCCNC(=S)NNC(=O)C(O)(c1ccccc1)c1ccccc1 | -3.7% (inactive) |
| O=C(NC(=S)Nc1cccc(-c2ccc(CO)o2)c1)c1cccs1 | -1.96% (inactive) |
| Cc1ccc(S(=O)(=O)N(CC(=O)NN=C2CCN(C)CC2)c2ccc(F)cc2)cc1 | -0.06% (inactive) |
| CCCn1c(N)c(C(=O)CSc2nc3ccccc3c(=O)n2-c2ccc(OC)cc2)c(=O)[nH]c1=O | -3.93% (inactive) |
| OCCC#Cc1ccc(CN2CCN(Cc3ccsc3)C(CCO)C2)cc1 (centres undefined) | -0.59% (inactive) |
| COc1cc(C)c(S(=O)(=O)N2CCOCC2)c(C)c1C | -1.23% (inactive) |
| Cc1ccc(-c2noc(CN3CCN(Cc4ccccc4)CC3)n2)cc1 | 52.1% (active) |
| O=C(O)/C=C/c1cn(-c2ccccc2)nc1-c1cccs1 | -2.18% (inactive) |
| CN(C)CCOc1ccc(Cl)cc1C(C)(C)C | 6.15% (inactive) |
| COc1ccc(NC(=S)NCCN2CCC(C)CC2)cc1 | 23.9% (inactive) |
| O=[N+]([O-])c1ccc2[nH]c3c(c2c1)CCCC3O (centres undefined) | -1.72% (inactive) |
| CC(Nc1ccccc1)c1cccnc1 (centres undefined) | 12.1% (inactive) |
| Cc1ccc(C)n1NC(=O)c1ccc([N+](=O)[O-])cc1 | -0.24% (inactive) |
| Fc1ccc2nc(Nc3nc4c(s3)CCCC4)sc2c1 | 77.9% (active) |
| COc1ccccc1N1CCN(CC(=O)NCCc2ccc(S(N)(=O)=O)cc2)CC1 | -5.9% (inactive) |
| CN(Cc1cc2cc(F)ccc2[nH]1)Cc1nc(-c2cnccn2)no1 | -6.82% (inactive) |
| Cc1ccc2c(c1)C1CN(C)CCC1N2C(=S)Nc1ccc(Cl)cc1Cl (centres undefined) | 31.9% (inactive) |

| SMILES | inhibition |
| --- | --- |
| COc1ccc(-c2nn(-c3ccccc3)cc2/C=C\C(=O)N2CCOCC2)cc1[N+](=O)[O-] | 12.4% (inactive) |
| CCCCCc1ccc(-c2ccc(OCC)cc2)nc1 | -7.26% (inactive) |
| CCO[C@H]1OC(C(=O)Nc2ccccc2)=C[C@@H](C2CC2)[C@@H]1CCCO | 1.1% (inactive) |
| CN1CCN(/N=C2/C(=O)Nc3ccc([N+](=O)[O-])cc32)CC1 | -2.49% (inactive) |
| CC1CCCN(C(C(=O)Nc2ccc(C(C)C)cc2)c2ccc3c(c2)OCO3)C1 (centres undefined) | 26.3% (inactive) |
| O=C(/C=C/c1cccc([N+](=O)[O-])c1)NCCSCc1ccco1 | 59.6% (active) |
| CCN(CC)CCOCCOc1ccc(Cl)c2ccccc12 | 99.7% (active) |
| Cc1cccn2c(=O)c3cc(C#N)c(=O)n(CCCN4CCOCC4)c3nc12 | 95.7% (active) |
| Cc1cc(NC(=O)CCC2COc3ccccc3O2)no1 (centres undefined) | -5.57% (inactive) |
| Cc1ccc(S(=O)(=O)N(Cc2ccc(Cl)cc2)c2ccccc2C(=O)NCc2cccnc2)cc1 | 93.2% (active) |
| CN1CCN(CCNC(=O)Nc2ccc([N+](=O)[O-])cc2)CC1 | -0.61% (inactive) |
| CCOC(=O)c1c(C)nc(-c2ccccc2)nc1NC(=O)C(C)C | 14.1% (inactive) |
| CCN1CCN(C(c2cccnc2)c2cc(Cl)c3cccnc3c2O)CC1 (centres undefined) | 52.4% (active) |
| CCOC(=O)C1(CC2CCCCO2)CCN(Cc2nc(-c3cccs3)oc2C)CC1 (centres undefined) | 19.6% (inactive) |
| COc1cccc(NC(=O)CN(C)C(C)C(=O)Nc2ccc(C#N)cc2)c1 (centres undefined) | 5.24% (inactive) |
| CC1=CC=CN2C1=NC(=O)CC2(C)C(=O)N(CC(=O)NC1CCCC1)c1ccccc1C (centres undefined) | 2.29% (inactive) |
| C/C(=N\NC(=O)Cc1ccc(F)cc1)c1ccc(F)cc1 | -7.37% (inactive) |
| Cc1nnsc1C(=O)N/N=C/c1cccc(C(F)(F)F)c1 | 12.3% (inactive) |
| CCOCCCNS(=O)(=O)Cc1ccccc1 | -9.59% (inactive) |
| COC(=O)C1=C(C)N(C)C(=S)NC1c1ccccc1 (centres undefined) | -3.63% (inactive) |
| Cc1ccc(NC(=O)c2ccc(Oc3ncccn3)cc2)cc1 | 7.15% (inactive) |
| S=C(NN=C1CCN(Cc2ccccc2)CC1)NC1CCCCC1 | -4.71% (inactive) |
